SENP8 block-1 – inhibitors of human SENP8 protease; Q96LD8; actives 1.2% (n = 330,000); purified SENP8, Z-RLRGG-aminoluciferin cleavage, luminescence; inhibition, % at 10 µM; in the data active = inhibition above about 50%
AHR activator – activates the human aryl hydrocarbon receptor | AHR-responsive luciferase reporter cells, luminescence | actives 2.5% (n = 320,000) | activation, % at 5 µM | P35869; in the data active = activation above about 47%
SENP6 inh – SENP6 protease inhibition; Q9GZR1; Recombinant SENP6 catalytic domain, aminoluciferin luminescence; inhibition, % at 10 µM; actives 1.8% (n = 330,000); AID 2599;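 active = inhibition above about 50% at the single tested dose, limit read from the data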
EBI2 antag – antagonists of human EBI2 receptor | P32249 | EBI2 beta-arrestin recruitment, luminescence, 7a,25-OHC stimulated | inhibition, % at 5 µM | actives 0.81% (n = 360,000) | AID 651636; in the data active = inhibition above about 38%;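 also: enzyme fragment complementation signal reports receptor beta-arrestin coupling in cells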
SENP8 block-2 – blocks human SENP8 cleavage of Nedd8 substrate; inhibition, % at 20 µM; AID 602440; actives 0.64% (n = 360,000); Q96LD8; recombinant SENP8, Nedd8 substrate fluorescence; in the data active = inhibition mostly above about 40%, no sharp cut-off; inactive = mostly below about 27%
SENP7 block – inhibitors of human SENP7 protease; Q9BQF6; recombinant SENP7, Z-RLRGG-aminoluciferin luminescence, 40 min; inhibition, % at 5 µM; actives 1.5% (n = 330,000); AID 434973;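 active = inhibition above about 50% at the single test dose, limit read from the data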
Target sequence (Q9BQF6 706-1050 limits assumed): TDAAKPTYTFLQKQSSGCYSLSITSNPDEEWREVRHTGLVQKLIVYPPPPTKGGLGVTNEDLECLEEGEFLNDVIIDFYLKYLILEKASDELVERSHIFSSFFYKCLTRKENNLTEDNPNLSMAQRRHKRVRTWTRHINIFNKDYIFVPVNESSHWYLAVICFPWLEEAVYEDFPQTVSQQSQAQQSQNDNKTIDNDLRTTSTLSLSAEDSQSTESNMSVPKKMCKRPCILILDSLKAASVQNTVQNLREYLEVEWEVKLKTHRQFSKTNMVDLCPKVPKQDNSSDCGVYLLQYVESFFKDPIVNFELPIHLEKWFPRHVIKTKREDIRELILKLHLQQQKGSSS
SENP8 confirm – confirmation of human SENP8 protease inhibitors; Recombinant SENP8, Z-RLRGG-aminoluciferin luminescence, 60 min; inhibition, % at 12.5 µM; actives 40% (n = 6,200); AID 488912; shares compounds with SENP7 block;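 active = mean inhibition across replicates above about 50%, limit read from the data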
SENP6 confirm – human SENP6 inhibition, confirmed. recombinant SENP6, Z-RLRGG-aminoluciferin luminescence. actives 58% (n = 6,200). AID 488915. shares compounds with SENP7 block. inhibition, % at 12.5 µM
SENP7 confirm – human SENP7 inhibition, confirmed; shares compounds with SENP7 block; recombinant SENP7, Z-RLRGG-aminoluciferin luminescence, 40 min; inhibition, % at 12.5 µM; actives 69% (n = 6,200)
Casp3 SENP sel – selectivity test for SENP inhibitors: human caspase-3 inhibition; shares compounds with SENP7 block; inhibition, % at 12.5 µM; purified caspase-3, Z-DEVD-aminoluciferin luminescence, 60 min; actives 60% (n = 6,200); AID 488918;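 active = mean inhibition above about 50%, limit read from the data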
Target sequence (P42574 28-227 limits assumed): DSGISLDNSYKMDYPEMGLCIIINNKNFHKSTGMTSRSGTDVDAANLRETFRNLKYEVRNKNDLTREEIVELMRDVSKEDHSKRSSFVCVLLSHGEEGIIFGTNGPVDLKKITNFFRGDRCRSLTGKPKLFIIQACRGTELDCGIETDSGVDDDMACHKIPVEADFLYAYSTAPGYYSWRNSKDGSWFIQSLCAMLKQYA
Luc interf – luminescence interference (SENP counter-screen); shares compounds with SENP7 block; Pre-incubated SENP8/Z-RLRGG-aminoluciferin, luciferase luminescence interference; inhibition, % at 12.5 µM; actives 39% (n = 6,200);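 active = mean inhibition above about 50% when retested at one dose, limit read from the data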
Of the large screens only hits and unclear results are named; the others gave an inactive call (follow-up assays come after a bar, where shown). Rows were chosen to be rich in hits. Some 5% of all compounds tested hit in one or more screens of this group.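 The calls were made as follows, unless noted: active = mean inhibition above about 50% in the one-dose retest (limit read from the data); inactive = the rest.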

CCOC(=O)C1=C(C)NC(=S)N(C=O)C1c1ccccc1 (configuration not stated)	none
Cc1ccc(-c2ccc(/C=C3\C(=O)ON=C3c3ccccc3)o2)c([N+](=O)[O-])c1	none
COc1ccc(NC(=O)Nc2ccccc2C(N)=O)cc1	SENP8 block-1 90.7, SENP6 inh 95.7, SENP7 block 96.2 | SENP8 confirm inactive | SENP6 confirm 94.7 | SENP7 confirm 102.1 | Casp3 SENP sel 97.8 | Luc interf 88.7
CCN(CC)c1nc(N)c(C#N)c(CC#N)c1C#N	none
Cn1c(C(=O)Nc2ccc3c(c2)OCCO3)cc2sccc21	SENP8 block-1 70, SENP6 inh 74, SENP7 block 79 | SENP8 confirm 86 | SENP6 confirm 85 | SENP7 confirm 97 | Casp3 SENP sel 70 | Luc interf 74
Cc1ccc(NC(=S)c2nc3ccccc3[nH]2)cc1	SENP8 block-1 56.9, SENP6 inh 78.9, SENP7 block 55.3 | SENP8 confirm 71.0 | SENP6 confirm 78.4 | SENP7 confirm 94.9 | Casp3 SENP sel 60.5 | Luc interf inactive
C(=N\Nc1ncnc2ccccc12)/c1ccccc1	SENP7 block 66 | SENP8 confirm 62 | SENP6 confirm 59 | SENP7 confirm 85 | Casp3 SENP sel 69 | Luc interf 68
O=C(NNC(=S)NCc1ccccc1)c1cccnc1	none
CN(C)/C=N/c1ncn(-c2ncc(C(F)(F)F)cc2Cl)n1	none
N#CC1=C(N)Oc2n[nH]c(-c3ccncc3)c2C1c1ccsc1 (configuration not stated)	none
CN(C)c1ccc(/C=C(\C#N)c2ccccn2)cc1	SENP8 block-1 96.1, SENP6 inh 95.8, SENP7 block 98.7 | SENP8 confirm 98.2 | SENP6 confirm 98.8 | SENP7 confirm 102.5 | Casp3 SENP sel 96.7 | Luc interf 72.0
C/C(=N\Nc1cc(N2CCOCC2)ncn1)c1cccc([N+](=O)[O-])c1	none
CC1=NN(c2ccccc2)C(=O)/C1=C/c1cccc(C)c1	SENP8 block-2 69.7, SENP7 block 52.4 | SENP8 confirm inactive | SENP6 confirm inactive | SENP7 confirm inactive | Casp3 SENP sel inactive | Luc interf inactive
CCOc1ccccc1C(O)C1=CC(=O)c2ccccc2C1=O (configuration not stated)	none (no result: SENP8 block-1, AHR activator, SENP6 inh, SENP7 block)
N#Cc1sc2nc(-c3ccccc3)cc(-c3ccco3)c2c1N	SENP8 block-1 93, SENP6 inh 86 | SENP8 confirm inactive | SENP6 confirm inactive | SENP7 confirm inactive | Casp3 SENP sel inactive | Luc interf inactive
Cc1cc(C)nc(SCC(=O)Nc2ccc3c(c2)OCO3)n1	none
O=C(Nc1nc2ccccc2s1)c1cnccn1	SENP8 block-1 93.0, SENP6 inh 96.6 | SENP8 confirm inactive | SENP6 confirm 56.4 | SENP7 confirm 75.7 | Casp3 SENP sel 79.1 | Luc interf inactive
Nc1nc(-c2cc(-c3ccccc3)no2)cs1	SENP8 block-1 94.6, SENP6 inh 96.4, SENP7 block 96.0 | SENP8 confirm 96.6 | SENP6 confirm 97.3 | SENP7 confirm 102.0 | Casp3 SENP sel 95.0 | Luc interf 83.3
COc1cc2nc(CN3CCN(S(=O)(=O)c4c(F)cccc4F)CC3)[nH]c(=O)c2cc1OC	none
COc1c2ccoc2c(OC[C@@H](OC(C)=O)C(C)(C)O)c2oc(=O)ccc12	none
Cc1oc(-c2ccc3c(c2)OCCO3)cc1C(=O)NCC(=O)O	SENP8 block-1 81, SENP6 inh 81 | SENP8 confirm inactive | SENP6 confirm 93 | SENP7 confirm 98 | Casp3 SENP sel 81 | Luc interf 91
CCc1ccc(C2CC(c3ccco3)=NN2S(C)(=O)=O)cc1 (configuration not stated)	SENP8 block-1 89, SENP6 inh 94, SENP7 block 92 | SENP8 confirm 96 | SENP6 confirm 97 | SENP7 confirm 102 | Casp3 SENP sel 96 | Luc interf 92
O=C(Nc1cccnc1)c1cc(-c2ccc(Cl)cc2Cl)on1	SENP7 block 64 | SENP8 confirm inactive | SENP6 confirm inactive | SENP7 confirm inactive | Casp3 SENP sel inactive | Luc interf inactive
Cc1ccc(C)c(S(=O)(=O)NCC(=O)OCC(=O)Nc2sccc2C(N)=O)c1	none (no result: AHR activator)
CC(=O)c1ccc(OCC(=O)NCc2ccc(F)cc2)cc1	none
Oc1[nH]c2ccccc2c1N=Nc1nncc2ccccc12	SENP6 inh 72, SENP7 block 74 | SENP8 confirm inactive | SENP6 confirm inactive | SENP7 confirm 72 | Casp3 SENP sel 76 | Luc interf 58
CCOc1ccc(CN2CCN(C(=O)c3cccc(F)c3)CC2)cc1	none
COC/C=C/C1=CC2=CC(=O)C(C)(OC(=O)c3cnc4ccccc4n3)C(=O)C2=CN1CCc1ccccn1 (configuration not stated)	none (no result: EBI2 antag, SENP8 block-2)
CCCCCCn1c(SCC(=O)c2c(N)n(C)c(=O)n(C)c2=O)nc2ccccc21	none
Cc1c(Br)cccc1NC(=O)c1sccc1-n1cccc1	none (no result: AHR activator)
NNC(=O)c1ccc(COc2ccc([N+](=O)[O-])cc2)o1	none
CC(=O)NC(c1cccc([N+](=O)[O-])c1)c1c(OC(C)=O)ccc2ccccc12 (configuration not stated)	none
Nc1ccc(N=Nc2ccccc2O)c(N)c1	SENP8 block-1 69.9, AHR activator 72.0, SENP6 inh 82.9, SENP7 block 79.3 | SENP8 confirm 76.8 | SENP6 confirm 80.7 | SENP7 confirm 94.7 | Casp3 SENP sel 57.0 | Luc interf 82.2
CC(C)n1cnc2c(NCc3ccccc3)cc(N[C@H](C)CO)cc21	SENP8 block-1 81.0 | SENP8 confirm 85.0 | SENP6 confirm 90.4 | SENP7 confirm 67.8 | Casp3 SENP sel 97.3 | Luc interf inactive
Cc1cc(C(=O)N/N=C/c2ccc3c(c2)OCO3)c(C)o1	SENP8 block-1 70.4, AHR activator 72.4, SENP6 inh 73.9, SENP7 block 76.6 | SENP8 confirm 85.9 | SENP6 confirm 83.6 | SENP7 confirm 97.2 | Casp3 SENP sel 92.9 | Luc interf 58.2
